From PubChem BioAssay (NCI)
This is part of a sample that, as a whole, favours compounds with a hit. Of some 83,000 tested, about 20% had one in any assay.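 Note: values are percent growth. 100 is the growth of untreated cells, values between 100 and 0 indicate rising inhibition; between -100 and 0 indicates cell death.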 A number with no mark means an inactive call. Activity calls are given as the source filed them. How the source made its calls: active means growth percent below 10; inactive means the rest.

Tests used:
Experiment in all cases: NCI-60 one-dose screen, 48 h (100 = growth as untreated, 0 = no growth, -100 = all killed)
Conditions in all cases: 10 µM unless noted
NCI-H23 lung = tested on: NCI-H23 lung
NCI-H226 lung = tested on: NCI-H226 lung
NCI-H322M lung = tested on: NCI-H322M lung
HOP-62 NSCLC = tested on: HOP-62 NSCLC
NCI-H460 lung = tested on: NCI-H460 lung
NCI-H522 lung = tested on: NCI-H522 lung
A549/ATCC NSCLC = tested on: A549/ATCC NSCLC
786-0 renal = tested on: 786-0 renal
COLO 205 colon = tested on: COLO 205 colon
DU-145 prostate = tested on: DU-145 prostate
K-562 leukemia = tested on: K-562 leukemia
MALME-3M melanoma = tested on: MALME-3M melanoma
MDA-MB-231 breast = tested on: MDA-MB-231 breast
RXF 393 renal = tested on: RXF 393 renal
SF-268 CNS = tested on: SF-268 CNS
SF-539 CNS = tested on: SF-539 CNS
UACC-257 melanoma = tested on: UACC-257 melanoma
M14 melanoma = tested on: M14 melanoma
HCT-15 colon = tested on: HCT-15 colon
SF-295 CNS = tested on: SF-295 CNS

Row | SMILES | growth (NCI-H23 lung) | growth (NCI-H226 lung) | growth (NCI-H322M lung) | growth (HOP-62 NSCLC) | growth (NCI-H460 lung) | growth (NCI-H522 lung) | growth (A549/ATCC NSCLC) | growth (786-0 renal) | growth (COLO 205 colon) | growth (DU-145 prostate) | growth (K-562 leukemia) | growth (MALME-3M melanoma) | growth (MDA-MB-231 breast) | growth (RXF 393 renal) | growth (SF-268 CNS) | growth (SF-539 CNS) | growth (UACC-257 melanoma) [%] | growth (M14 melanoma) | growth (HCT-15 colon) | growth (SF-295 CNS)
1 | COc1cccc(C2C(C#N)=C(N)Oc3cc(OC)ccc32)c1 (stereo not drawn) | 16.2% | 72.6% | 32.6% | 24.6% | 7.42% (active) | -38.4% (active) | 15.6% | 29.9% | -73.4% (active) | -15.2% (active) | -4.51% (active) | 36.6% | -15.4% (active) | 26.9% | 18.3% | -13.3% (active) | 59.2 | 12.6% | 10.4% | 
2 | CN(C)c1ccc2c(c1)/C(=N/O)c1ccccc1-2 | 89% | 91.8% | 113% | 92.2% | 97.2% | 89% | 84.2% | 104% | 103% | 105% | 29.7% | 87.9% | 89.8% | 81% | 78.3% | 60% | 81.6 | 69.7% | 78.7% | 
3 | Fc1ccc(-c2nc(Nc3ccc(-c4nc5ccccc5[nH]4)cc3)nc(N3CCOCC3)n2)cc1 | -83.4% (active) | -64.5% (active) | -92.8% (active) | -73.9% (active) | -80.3% (active) | -73.9% (active) | -75.2% (active) | -94.5% (active) | -68.4% (active) | -94% (active) | -100% (active) | -73.4% (active) | -76.7% (active) | -91.1% (active) | -82.7% (active) | -92.7% (active) |  | -82.6% (active) | -92.6% (active) | -94.4% (active)
4 | CC[C@]1(O)CC2CN(CCc3c([nH]c4ccccc34)[C@@](C(=O)OC)(c3cc4c(cc3OC)N(C)[C@H]3[C@@](O)(C(=O)OC)[C@H](OC(C)=O)[C@]5(CC)C=CCN6CC[C@]43[C@@H]65)C2)C1 (stereo partly drawn) | 16.1% | 48.9% | 54.4% | 31.7% | 2.54% (active) | -17.9% (active) | 17.2% | 13.8% | -50.7% (active) | -39.8% (active) | 7.74% (active) | 38.4% | 5.18% (active) | 25.9% | 4.83% (active) |  | 61.9 |  | 6.5% (active) | 12.2%
5 | COc1cc(C2C=C(c3ccc(C)cc3)Nc3nc(SC)[nH]c(=O)c32)ccc1Oc1ccnc2cc(Cl)ccc12 (stereo not drawn) | 80.7% | 79.7% | 84% | 113% | 70.2% | 75% | 63.1% | 85.1% | 101% | 64.5% | 75.6% | 80.1% | 73.6% | 83.4% | 59.6% | 100% | 62.7 |  | 64% | 70.1%
6 | CSc1ccc2c(c1)N(CCC1CCCCN1C)c1ccccc1S2 (stereo not drawn) | 83.9% | 107% | 64% | 68.8% | 46.8% | 56.3% | 63.9% | 43.9% | 18.9% | 68.7% | 1.49% (active) | 72.8% | 46.3% | 26.7% | 54.5% |  | 32.8 | -57.9% (active) | 43.4% | 58.4%
7 | COc1ccc(C2CC(c3ccc(OC)c(OC)c3)=NN2C(=O)c2cc(OC)c(OC)c(OC)c2)cc1 (stereo not drawn) | 46.6% | 51.9% | 37.7% | 34.8% | 6.07% (active) | -35.9% (active) | 27.2% | 26.7% | 8.03% (active) | 11.6% | 28.3% | 57.7% | 12.6% | -21.4% (active) | 54.7% | -14.5% (active) | 66.3 |  | 32.8% | 4.28% (active)
8 | CCOC(=O)C1=C(C)N2C(=NC3=C(CCC/C3=C\c3ccc(Cl)cc3)C2c2ccc(Cl)cc2)S1 (stereo not drawn) | 10.9% | 47.5% | 101% | 88.2% | 51.8% | 58% | 5.11% (active) | -0.562% (active) | 8.78% (active) | -0.137% (active) | -11.8% (active) | 77% | 71.6% | -71.7% (active) | 34.7% | 41.3% | 25.7 | -40.8% (active) | -28.7% (active) | 
9 | CCC(=O)Nc1ccccc1C#C/C=C\C#Cc1ccccc1C(F)(F)F | 57.3% | 52.5% | 37.4% | 54.5% | 10.2% | 68.2% | 64.2% | 50.5% | 59.4% | 40% | 43.4% | 54.4% | 55.6% | 42.8% | 67.8% | 55% |  | 40.5% | 56.3% | 28.8%
10 | Cc1cc(CC(=O)O)n(C)c1C(=O)c1ccc(Cl)cc1 | 96.3% | 95.2% | 120% | 117% | 115% | 101% | 108% | 103% | 114% | 125% | 103% | 102% | 109% | 117% | 114% |  | 104 | 106% | 103% | 93.1%
11 | Cc1ccc(NC(=O)Nc2ccc(-c3cccnc3)cc2N2CCC(CO)CC2)cc1 | 4.01% (active) | 54% | 34.3% | 24.9% | 29.1% | 9.32% (active) | 7.01% (active) | -8.69% (active) | 31.5% | 29.8% | 9.37% (active) | 25.5% | 9.31% (active) | -34.8% (active) | 36.5% | 1.34% (active) | 24.3 |  | 20.2% | 40.1%
12 | CCCCCCCC/C=C/CCCCCCCC1=NC(C)(C)CN1CCO | 47.1% | 83.3% | 50.8% | 6.19% (active) | -39.5% (active) | -45.2% (active) | 24.7% | 32.3% | -63.9% (active) | 64.5% | -51.6% (active) | 64.9% | 9.49% (active) | -23.4% (active) | 46% | -5.97% (active) | 20.1 |  | -34.9% (active) | 30.2%
13 | Nc1nonc1-c1nc2ccccc2n1CC(=O)Nc1ccc2c(c1)COC2=O | 86.3% | 87.7% | 107% | 83.8% | 95.7% | 61.6% | 88.8% | 93% | 98.4% | 108% | 38.9% | 79.4% | 82.1% | 93.7% | 90.3% | 86.5% | 90.1 | 72.9% | 70.5% | 
14 | O=C(Nc1ccncc1)C(=O)c1cn(S(=O)(=O)c2cccc(F)c2)c2ccccc12 | 34% | 75.8% | 101% | 52.7% | 65.4% | -12.5% (active) | 67.3% | 61.7% | 106% | 50% | 23.9% | 58.2% | 67.4% | 59.9% | 75.9% | 27.3% | 75.6 | 26.8% | 25.3% | 
15 | Cc1cc(C(C)(C)C)cc(C)c1CC1=NCCN1 | 99% | 89.2% | 102% | 109% | 118% | 106% | 104% | 96.9% | 92.6% | 107% | 90.4% | 99.2% | 109% | 107% | 100% |  | 106 | 107% | 102% | 96.3%
16 | C=C(C[C@](O)(C(=O)/C=C/c1ccc(Cl)cc1)C(=O)OC)c1ccccc1 | 64.4% | 89.7% | 90.3% | 54% | 88.6% | 66% | 74.4% | 84% | 60.4% | 97.4% | 50.7% | 95.7% | 71% | 52.5% | 87.4% | 75.8% | 91.7 |  | 3.71% (active) | 98.9%
